Screening results deposited in PubChem by The Scripps Research Institute Molecular Screening Center.
The list is not random: actives were taken first. Their share in the collection is about 3.2%.
rCAG RNA binder: binders of r(CAG) RNA repeats, primary screen, biochemical, fluorescence. r(CAG) RNA repeat, TO-PRO-1 dye displacement fluorescence. inhibition, % at 3 µM. actives 1.3% (n = 370,000);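 active means inhibition above the plate cutoff, the mean of all test compounds on that plate plus 3 SD, cut at about 35% in these data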;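 further: 0% = DMSO alone and 100% = 100 µM mitoxantrone as full dye displacement; higher means more dye released from RNA so lower well fluorescence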
HGIII-sPLA2 inh: human group III sPLA2 inhibitors, primary screen, biochemical, QFRET, BODIPY PC-A2 liposome substrate; actives 0.56% (n = 370,000); Group 3 secretory phospholipase A2 (Homo sapiens), Q9NZ20; QFRET BODIPY PC-A2 liposome hydrolysis, fluorescence; inhibition, % at 12.2 µM;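 active means inhibition above mean plus 3 SD of compounds lying within the high and low control bounds, cut at about 19% in these data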;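 further: 0% = median of test compound wells and 100% = no enzyme DMSO wells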
Target sequence (Q9NZ20 whole entry, looked up): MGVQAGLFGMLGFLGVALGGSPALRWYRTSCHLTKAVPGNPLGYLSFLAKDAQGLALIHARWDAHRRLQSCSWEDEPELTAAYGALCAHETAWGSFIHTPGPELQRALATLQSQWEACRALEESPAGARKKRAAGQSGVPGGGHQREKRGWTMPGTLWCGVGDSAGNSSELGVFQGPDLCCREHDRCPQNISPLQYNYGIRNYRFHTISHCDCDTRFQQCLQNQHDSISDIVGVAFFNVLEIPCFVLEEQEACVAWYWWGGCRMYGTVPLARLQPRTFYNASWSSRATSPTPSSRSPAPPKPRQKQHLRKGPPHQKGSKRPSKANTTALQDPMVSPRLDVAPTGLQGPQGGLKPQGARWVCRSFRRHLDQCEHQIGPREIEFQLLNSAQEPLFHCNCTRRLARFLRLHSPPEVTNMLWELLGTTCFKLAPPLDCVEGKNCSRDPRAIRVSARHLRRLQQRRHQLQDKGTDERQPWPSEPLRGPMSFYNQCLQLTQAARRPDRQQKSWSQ
MsrA act: bovine MsrA enzyme activators, primary screen, biochemical, absorbance, HTS | Methionine sulfoxide reductase A (Bos taurus) | purified bovine MsrA, absorbance read-out | activation, % at 10.6 µM | actives 0.3% (n = 360,000); in the data active means activation above about 7.5%;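 further: 0% = vehicle and 100% = reference activator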
MsrA inhibitor: bovine MsrA enzyme inhibitors, primary screen, biochemical, absorbance, HTS; AID 651718, 2012; Methionine sulfoxide reductase A (Bos taurus); purified bovine MsrA, absorbance read-out; actives 0.75% (n = 360,000); inhibition, % at 15.5 µM; in the data active means inhibition above about 4.5%;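 further: 0% = vehicle wells with enzyme and 100% = reference inhibitor wells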
PG9 Ab binder: binders of HIV-1 gp120 antibody PG9, primary screen, biochemical, TR-FRET | HIV-1 gp120 / PG9 antibody interaction | TR-FRET gp120-PG9 antibody binding | inhibition, % at 6.7 µM | actives 0.43% (n = 360,000) | AID 624416, 2012; in the data active means inhibition above about 8.5%
Active calls of the source: *; . = not tested or not shown.

SMILES	rCAG RNA binder	HGIII-sPLA2 inh	MsrA act	MsrA inhibitor	PG9 Ab binder
CN(C)c1ccc(/C=N/NS(=O)(=O)c2ccc(Br)cc2)cc1	7	5	-10	2	-2
Cc1ccc(C(=O)Nc2ccc([N+](=O)[O-])cn2)o1	1	4	-3	4.6*	-1
O=C(c1ccccc1)c1c2c(cc3sc4ccccc4[n+]13)-c1cccc3cccc-2c13	24	23*	-1	1	-7
COc1ccc(-c2nc3ccc(Cl)cn3c2Cc2ccccc2C(F)(F)F)cc1OC	42*	-27	-8	0	-1
CC(C)(C)c1ccc(-c2nnc(SCc3ccccc3)n2Cc2ccco2)cc1	2	-7	.	.	.
CC(OP(=O)(O)C(NC(=O)[C@H](Cc1ccc(O)cc1)NC(=O)OC(C)(C)C)C(C)C)C(=O)O (some centres undefined)	.	10	.	.	.
CN(C)c1ccc(Cc2cc3c(O)ccc(O)c3cc(Cc3ccc(N(C)C)cc3)c2=O)cc1	76*	17	-10	3	8
COC(=O)[C@]12C[C@H](CC(=O)NCCc3ccccc3OC)C(=O)N(CCC3=CCCCC3)C1=C[C@H](C1CCCC1)O[C@@H]2C	5	9	.	.	.
O=S1(=O)c2ccc(Br)cc2OCCC2CCCCN21 (centres undefined)	0	-1	.	0	0
Cc1cccc(NC(=S)N=Nc2c(O)n(CN3CCOCC3)c3ccccc23)c1C	21	23*	-2	2	-1
Cc1ccsc1/C=C(\CC(=O)O)c1nc2ccccc2o1	6	6	-8	4.6*	0
O=[N+]([O-])c1ccc(NCCNS(=O)(=O)c2ccccc2)c(C(F)(F)F)c1	6	-26	-3	5.1*	-1
COc1ccc(N2CCN(CCCNC(=O)CCc3ccc(F)cc3)CC2)cc1	3	5	.	.	.
COc1ccc(-c2cc(=Nc3c(C)n(C)n(-c4ccccc4)c3=O)c3ccccc3o2)cc1	-8	-5	-5	1	0
NC(=S)N=Nc1c(O)[nH]c2ccc(F)cc12	1	11	-2	4.5*	-6
CSc1nc2nccc(-c3ccc(Cl)cc3)n2n1	0	2	-7	-1	1
Cc1ccc(S(=O)(=O)NNC(=O)c2ccncc2)cc1	-2	7	-3	0	-1
O=C(NC1CCCCC1)C(c1cccc2ccccc12)n1c(=O)c(-c2ccco2)nc2ccccc21 (centres undefined)	35*	12	.	0	2
COC(=O)C1=C(C)Nc2ncnn2C1c1ccccn1 (centres undefined)	2	0	-1	1	4
Cc1ccc(S(=O)(=O)OCC(=O)Nc2ccc(C(=O)O)c(O)c2)cc1	40*	-3	-2	-1	-1
COc1ccc(-c2cc(C(=O)Nc3ccc(S(=O)(=O)Nc4onc(C)c4C)cc3)c3ccccc3n2)cc1	75*	-23	-4	0	0
CC(C(=O)NCCN1C(=O)S/C(=C\c2cccnc2)C1=O)N1C(=O)c2ccccc2C1=O (centres undefined)	-3	6	-11	4.6*	0
CCOC(=O)c1c(NC(=O)C2CCCCC2C(=O)O)sc2c1CCCCC2 (centres undefined)	45*	-14	-2	2	3
CCOc1ccccc1-c1cc(C(=O)N/N=C/c2ccc3c(c2)OCO3)c2ccccc2n1	2	-1	-3	-1	-2
Cc1nn(CCCC(=O)Nc2sc3c(c2C#N)CCC3)c(C)c1[N+](=O)[O-]	3	3	-1	25*	-1
SMILES	rCAG RNA binder	HGIII-sPLA2 inh	MsrA act	MsrA inhibitor	PG9 Ab binder
CN(C)c1nc(NCc2ccccc2)nc(SCC(=O)Nc2ccccc2)n1	-3	-16	18*	1	-1
Cc1ccc2nc(-c3ccc(NS(=O)(=O)c4ccc(F)c(F)c4)cc3)sc2c1	75*	-126	-7	3	-1
CC(C)C[C@@H](CNC(=O)OC(C)(C)C)NC(=O)c1nc[nH]c1C(=O)N[C@@H](CC(C)C)C(=O)CNC[C@H](CC(C)C)NC(=O)c1nc[nH]c1C(=O)N[C@@H](Cc1c[nH]c2ccccc12)C(=O)OC(C)(C)C	18	-28	-2	-1	2
N#Cc1c(-c2ccccc2)nc(SCC(=O)N2c3ccccc3Sc3ccccc32)[nH]c1=O	89*	-92	-9	0	3
NC(=O)c1nn2c(C(F)(F)F)cc(-c3ccccc3)nc2c1Br	3	16	-8	4.6*	-1
Cc1ccccc1C(=O)Nc1cccc(C(=O)N/N=C/c2ccc3c(c2)OCO3)c1	7	-2	-3	4	0
COc1ccc(-c2cc(-c3nnc(SCC(=O)N4CCOCC4)n3N)[nH]n2)cc1	1	-2	.	.	.
CCN(CC)Cc1cc(Nc2c3ccccc3nc3c4ccccc4n(C)c23)cc(CN(CC)CC)c1O	13	21*	-6	2	-22
CCOc1ccccc1/C=C(\C(=O)O)c1ccc(S(=O)(=O)N2CCCCC2)s1	45*	-27	-2	3	-3
CC(=O)NC(Cc1ccc2c(c1)OCO2)C(=O)N1CCCC1 (centres undefined)	5	6	.	.	.
Cc1ccc(C)c(/C(O)=C2\C(=O)C(=O)N(Cc3cccnc3)C2c2cccnc2)c1 (centres undefined)	-4	7	-5	4.8*	1
CCOC(=O)c1nn(-c2ccc(F)cc2)c(=O)cc1OCC(=O)Nc1cccc(C)c1	-9	3	-6	-1	11*
COC(=O)c1ccc(=O)c2nc3/c(=C/O)c(O)cc(=O)c3[nH]c12	69*	6	-9	1	-4
CCOc1cc(C(N)=O)cc(Cl)c1OCc1ccccc1	-3	-6	-7	-1	-2
Cc1cc(-c2csc(NC(=O)c3ccc(C#N)cc3)n2)c(C)n1Cc1ccco1	59*	-2	-11	1	-1
Cc1ccccc1CS(=O)(=O)Cc1ccc(C(=O)Nc2cccc(Cl)c2F)o1	6	-23	.	.	.
c1ccc(C[n+]2cccc(-c3ccccc3)c2)cc1	0	0	-3	-1	-2
Cc1oc2cc([N+](=O)[O-])c(O)c([N+](=O)[O-])c2c1C(=O)c1ccc(Cl)cc1	36*	-22	-4	3	-1
Cc1cc(NS(C)(=O)=O)c(=O)n(Cc2cccc(F)c2)c1	0	23*	0	0	1
CCCc1c(C)[nH]c2ccc(C(=O)O)cc2c1=S	45*	-7	-2	0	3
COC(=O)c1cc(CC(=O)c2ccc(O)cc2O)c(C)o1	-2	-19	-4	7.2*	-1
O=S1(=O)c2ccc(N3CCSCC3)cc2Oc2ccccc2CN1Cc1cn(Cc2ccc(F)cc2)nn1	7	4	.	.	.
CC(=O)Nc1cc2c(cc1[N+](=O)[O-])OCCO2	0	4	0	4.6*	-2
COc1ccccc1NS(=O)(=O)c1cc(NC(=O)CCc2nc3ccccc3c(=O)[nH]2)ccc1C	10	-16	-3	-1	5
S=C1Nc2ccccc2CS1	4	9	-7	2	0
